# TDP1 cell CPT: growth inhibition of DT40 Tdp1-/-;hTDP1 cells with camptothecin (screen for TDP1 inhibitors). chicken DT40 Tdp1-/-;hTDP1 cells + 20 nM CPT, ATP luminescence, 48 h. Potency, µM (titrated, usually from 46.2 µM), inactives show at the highest dose activity change, negative = growth inhibition, most hits filed as inhibitors. 420,000 tested, 12% active; further: potency means the concentration at half of the fitted maximal effect; nearly all actives have a fitted effect of over 55% in size
#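 Chicken DT40 Tdp1-/- cells complemented with human TDP1, 400 cells/well, exposed to compounds plus 20 nM camptothecin for at least 48 h at 37 C; viability read as ATP content by CellTiter-Glo luminescence.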
# ALOX12 inh: ALOX12 (human) lipoxygenase inhibition; P18054; purified 12hLO, xylenol orange hydroperoxide absorbance; Potency, µM (doses to about 108 µM), for the others: at the highest dose activity change, negative = inhibition, actives largely listed as inhibitors; 580,000 tested, 1.1% active; AID 1671190; further: potency means the concentration at half of the fitted maximal effect
# Target sequence (P18054 whole entry, looked up): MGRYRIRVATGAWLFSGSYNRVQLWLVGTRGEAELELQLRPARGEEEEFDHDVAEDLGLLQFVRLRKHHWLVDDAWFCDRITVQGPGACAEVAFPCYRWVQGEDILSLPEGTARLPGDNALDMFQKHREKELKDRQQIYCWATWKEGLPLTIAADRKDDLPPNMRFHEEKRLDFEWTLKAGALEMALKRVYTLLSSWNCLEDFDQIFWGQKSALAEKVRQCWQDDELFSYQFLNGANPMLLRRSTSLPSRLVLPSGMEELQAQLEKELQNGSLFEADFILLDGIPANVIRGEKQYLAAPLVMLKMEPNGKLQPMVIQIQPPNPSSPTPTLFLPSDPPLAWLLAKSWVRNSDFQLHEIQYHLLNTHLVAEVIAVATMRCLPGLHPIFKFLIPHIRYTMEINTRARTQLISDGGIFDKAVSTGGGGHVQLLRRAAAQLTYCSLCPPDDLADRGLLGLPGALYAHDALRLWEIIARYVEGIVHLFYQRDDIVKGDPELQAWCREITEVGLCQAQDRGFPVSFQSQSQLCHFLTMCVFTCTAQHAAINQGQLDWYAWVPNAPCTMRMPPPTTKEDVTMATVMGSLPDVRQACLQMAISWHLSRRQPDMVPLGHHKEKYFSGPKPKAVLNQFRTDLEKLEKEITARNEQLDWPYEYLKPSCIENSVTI
#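 Purified human 12hLO (150 nM final) in 25 mM Hepes, 0.01% Triton X-100, pH 7.0 was preincubated 15 min at room temperature with compound. Then 40 uM arachidonic acid was added, 30 min. Hydroperoxide was read by Fe-XO absorbance ratio 573/405 nm.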
# IL1B secr inh: inflammasome signaling inhibition, IL-1 beta readout | 360,000 tested, 4.7% active | AID 743279 | activity change, % at 57.5 µM | THP-1 LPS/ATP IL-1B secretion, AlphaLISA, 16 h; stronger effect = lower value; in the data active means activity change below about -50%; inconclusive means mostly about -30% to -49%
#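 Secreted IL-1B measured by AlphaLISA bead assay after 16 h compound exposure of THP-1 cells; compounds (final up to 57.5 uM) added 1 h before LPS (250 ng/mL) and ATP (1.25 mM) stimulation; lower signal means less secretion.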
# TDP1 cell noCPT: qHTS for Inhibitors of human tyrosyl-DNA phosphodiesterase 1 (TDP1): qHTS in cells in absence of CPT | AID 686978, 2013 | DT40 Tdp1-/- hTDP1 cells, no CPT, ATP luminescence, 48 h | Potency, µM (doses to about 46.2 µM), for the others: at the top dose activity change, negative = growth inhibition, usual class: inhibitors | 420,000 tested, 15% active; further: potency means the concentration at half of the fitted maximal effect; nearly all actives have a fitted effect of over 55% in size
#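 Chicken DT40 Tdp1-/- cells stably complemented with human TDP1 were seeded at 400 cells/well with DMSO in place of 20 nM camptothecin. After compound pinning, cells grew at least 48 hr at 37 °C; viability read by CellTiter-Glo luminescence.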
# HT1080NT lethal: kills 2HG-producing HT-1080-NT fibrosarcoma cells. HT-1080-NT fibrosarcoma viability, CellTiter-Glo ATP luminescence, 48 h. Potency, µM (highest dose often 46.1 µM), without a hit: at the highest dose activity, negative = less viability, actives largely listed as cytotoxic. 360,000 tested, 1.6% active;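 further: NT is the 2HG producing partner of a matched IDH1 knockdown line; potency means the concentration at half of the fitted maximal effect; 0% = DMSO-treated cells and -100% = media-only wells without cells; nearly all actives have a fitted effect of over 55% in size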
#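 HT-1080-NT; 750 cells/well; 5% FBS RPMI; 48 h compound, 37 degrees C; CellTiter-Glo luminescence; curve fitting and curve-class assignment.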
# HT1080 IDH1KD tx: HT-1080 IDH1 knockdown cell toxicity (counter line) | Potency, µM (highest dose often 46.1 µM), inactives show top-dose activity, negative = toxicity, most hits filed as cytotoxic | 360,000 tested, 2% active | HT-1080 IDH1 knockdown viability, ATP luminescence, 48 h | AID 686971;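 further: potency means the concentration at half of the fitted maximal effect; 0% = DMSO wells and -100% = cell-free medium wells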
#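 IDH1KD HT-1080 cells, 750/well, RPMI + 5% FBS; compound pinned after 2 h settling; 48 h, 37 °C; CellTiter-Glo luminescence; % activity normalised to DMSO and no-cell wells; curves fitted, classed by r2 and efficacy.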
# The depositor's hits bear a star; ? = inconclusive; nt = no result given; [ ] = dose if it differs, or a comment. The sample as a whole holds a higher share of hits than the screen did. Unless noted, the call rests on the fitted dose curve; in most records, active means well fitted curve in the direction sought with a large enough effect; inconclusive means small, poorly fitted or top-dose-only effect, or another doubt; inactive means no such curve, though single readings can be large; an effect the other way counts as inactive or inconclusive. Unless noted, on the % scale 0 is the no-effect control and ±100 the full control effect.
SMILES,TDP1 cell CPT,ALOX12 inh,IL1B secr inh,TDP1 cell noCPT,HT1080NT lethal,HT1080 IDH1KD tx
CCC(C)Sc1ccc(-c2nc3ccc(C)cn3c2NCc2ccccc2)cc1 (stereo unspecified),23µM*,-7%,?,16µM*,-12%,-10%
Cc1ccc2c(c1)NC(=O)C2(O)C(F)(F)F (stereo unspecified),nt,0%,nt,nt,nt,nt
Cc1cc(C(=O)N/N=C/c2cccc([N+](=O)[O-])c2)c(C)n1-c1ccccc1,?,-30%,-16,23µM*,-1%,-14%
COc1ccccc1NC(=O)c1cc(-c2ccccn2)nc2ccccc12,nt,-3%,nt,nt,nt,nt
O=C(/C=C/c1ccccc1O)c1ccccc1Cl,nt,-43%,nt,nt,nt,nt
CCOC(=O)c1cnc(-n2nc(C)cc2C)nc1Oc1ccc(C#N)cc1,-11%,0%,15,-27%,13%,5%
CCCC(=O)NNc1c2ccccc2nc2ccccc12,-11%,2%,-18,?,-1%,9%
CC(Oc1ccc(Cl)cc1Cl)C(=O)Nc1ccc(O)cc1 (stereo unspecified),-23%,5%,-66*,?,-19%,0%
CCC1=Nc2cc(C(=O)NCc3ccccc3Cl)ccc2Sc2ccc(C)cc21,5.2µM*,0%,nt,3.3µM*,nt,nt
CC1CCN(S(=O)(=O)c2ccc3ncn(CC(=O)Nc4ccccc4C(F)(F)F)c(=O)c3c2)CC1,21µM*,-6%,nt,?,nt,nt
COc1ccc(Oc2ncc3nc(CCc4ccccc4)c(=O)n(CCC#N)c3n2)cc1,?,0%,nt,23µM*,nt,nt
COCCn1c(SCC#N)nnc1-c1ccc(Cl)cc1,nt,-27%,nt,nt,nt,nt
COc1ccc(OC)c(C2C=C(c3ccc(Cl)cc3OC(F)F)Nc3nnnn32)c1 (stereo unspecified),nt,-20%,nt,nt,nt,nt
COc1ccc(-c2noc(-c3ccoc3C)n2)cc1,?,-8%,25,18µM*,-3%,-11%
O=C(OCC(=O)N1CCN(c2ccccc2)CC1)C1CCCN1S(=O)(=O)c1ccc(Cl)cc1 (stereo unspecified),?,?,7,21µM*,3%,1%
CC(C)c1onc(C(=O)Nc2cccc(O)c2)c1[N+](=O)[O-],-20%,-8%,-12,-6%,16%,2%
CCn1c(=NC(=O)CSC(C)=O)sc2cc(F)ccc21,?,-1%,-14,18µM*,-10%,-10%
CC(C)=CCC/C(C)=C/CNCC(O)CN1CCOCC1 (stereo unspecified),nt,0.63µM*,nt,nt,nt,nt
CCCNC(=O)CN(C)Cc1cccc2cccnc12,nt,16%,nt,nt,nt,nt
N#Cc1nc(-c2ccc(S(=O)(=O)N3CCCC3)cc2)oc1NCc1cccnc1,nt,3%,nt,nt,nt,nt
COc1cc(Br)cc(/C=N/NC(=O)Cc2ccccc2)c1O,0.52µM*,12%,99,0.46µM*,18µM*,8.2µM*
CC(=O)Nc1cccc(C(=O)OC(C)C(=O)N2CCc3ccccc32)c1 (stereo unspecified),29µM*,-16%,-2,4.1µM*,-20%,-3%
CCc1ccc(CC2S/C(=C(\C#N)C(C)=O)NC2=O)cc1 (stereo unspecified),1.6µM*,?,31,2.3µM*,-29%,?
CC(=O)c1cccc(Nc2nc(-c3ccc(C)cc3)nc3ccccc23)c1,nt,18%,nt,nt,nt,nt
O=C(NC1CCN(Cc2ccc(Cl)c(Cl)c2)CC1)c1ccccc1,21µM*,-26%,-19,?,-1%,0%
SMILES,TDP1 cell CPT,ALOX12 inh,IL1B secr inh,TDP1 cell noCPT,HT1080NT lethal,HT1080 IDH1KD tx
CCOC(=O)Cc1ccc(Nc2nc(NCc3cccs3)nc3ccsc23)cc1,21µM*,0%,-84*,21µM*,?,0%
COc1cc(C2CC(=O)Oc3cc4c(cc32)OCO4)cc(OC)c1OC (stereo unspecified),-22%,?,15,-7%,-3%,-1%
Cc1cc(C)cc(NC(=O)C2CCCCN2S(=O)(=O)c2ccccc2)c1 (stereo unspecified),21µM*,-11%,-3,13µM*,-3%,-6%
COc1ccc(/C=C2\C(=O)NCC(=O)N2Cc2ccccc2)cc1,15µM*,59%,26,21µM*,?,?
COc1ccc(Nc2nc(NCc3cccs3)nc3ccsc23)cc1OC,26µM*,?,-87*,18µM*,?,?
Cc1ccc(C2=NC(c3ccc(F)cc3)=Nc3ccc(C)cc3N2)cc1,?,-5%,nt,?,nt,nt
COc1ccccc1CNc1nc2ccccc2c2nc(-c3cccc(C)c3)nn12,-14%,15%,nt,-9%,nt,nt
COc1ccc(CNc2nc3ccccc3n2Cc2ccc(Cl)cc2)cc1OC,16µM*,?,-89*,13µM*,21µM*,16µM*
O=c1oc(-c2ccco2)nc2c1cnn2-c1ccccc1,?,-18%,-19,?,6%,-2%

# Screening results as filed in PubChem.
